# HTT prom inh – inhibitors of huntingtin promoter activity. HEK293 HTT promoter firefly luciferase reporter, 24 h. Potency, µM (top dose mostly 57.5 µM), for the others: top-dose activity change, negative = inhibition, hits mostly inhibitors. 0.93% of 48,000 active. AID 1508623; also: potency is read from the fitted curve at half-maximal effect; nearly all actives have a fitted effect of over 50% in size
#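 HEK293 luciferase promoter-reporter cells (2,500/well) plated 24 h, then compounds added at up to 57.5 uM final for 24 h at 37 °C. Firefly luminescence by Dual-Glo, normalized to vehicle (0%) and zero RLU (-100%).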
# GPR32 ag – GPR32 (DRV1) agonism, beta-arrestin recruitment; O75388; CHO-K1 GPR32 beta-arrestin PathHunter luminescence, 90 min; zero percent set by DMSO-only wells; activation, % at 76.9 µM; 2.5% of 48,000 active; AID 1346428;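 active = activation of at least 60% and not above a set upper limit, about 1 call in 100 departs from these limits; inconclusive = activation of 40% to 60%, or above that upper limit; inactive = activation under 40%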; also: 0% is about no effect
# Target sequence (O75388 whole entry, looked up): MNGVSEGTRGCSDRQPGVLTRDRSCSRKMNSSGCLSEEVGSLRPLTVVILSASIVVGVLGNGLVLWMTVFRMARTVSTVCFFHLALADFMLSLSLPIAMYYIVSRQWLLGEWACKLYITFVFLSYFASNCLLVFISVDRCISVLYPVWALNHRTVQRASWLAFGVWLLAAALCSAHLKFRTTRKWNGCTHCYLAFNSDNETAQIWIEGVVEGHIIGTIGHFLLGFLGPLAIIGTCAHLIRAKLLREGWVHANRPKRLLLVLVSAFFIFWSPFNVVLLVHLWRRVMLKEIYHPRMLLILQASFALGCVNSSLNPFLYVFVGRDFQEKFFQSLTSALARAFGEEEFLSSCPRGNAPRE
#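 GPR32 activation in stably transfected CHO-K1 cells, detected as beta-arrestin recruitment by enzyme-fragment complementation. Compound exposure: 90 min, 37 °C.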
# p53null 32C kill – p53 null cell cytotoxicity, permissive temperature; H1299-neo p53 null cells, ATP luminescence, 24 h, 32C; Potency, µM (highest dose often 46.1 µM), for inactives: at the highest dose activity change, negative = cytotoxicity, actives largely listed as cytotoxic; 0.62% of 55,000 active; AID 903;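 also: potency is read from the fitted curve at half-maximal effect; 0% = DMSO only and -100% = full killing by 100 µM tamoxifen; nearly all actives have a fitted effect of over 55% in size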
#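 ATP-content luminescence in p53-null H1299-neo cells after 24 h compound exposure (up to 46 uM) at 32C permissive temperature; 0% and 100% killing set by DMSO and 100 uM tamoxifen; Hill-equation AC50.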
# HTT-AS act – activators of huntingtin-antisense promoter activity | HEK293 HTT-AS promoter firefly luciferase reporter, 24 h; response scale: percent change from vehicle, -100% = no light | Potency, µM (series often up to 57.5 µM), for the others: at the highest dose activity change, positive = activation, hits mostly activators | 0.24% of 48,000 active; also: potency is read from the fitted curve at half-maximal effect; nearly all actives have a fitted effect of over 55% in size
#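 Luminescence was read after Dual-Glo reagent and a 10 min room-temperature incubation. Values were normalized to vehicle (0% activity) and zero RLU (-100% activity). Reporter HEK293 cells had been exposed to compounds (up to 57.5 uM final) for 24 h.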
# p53null 39C tox – p53 null cell cytotoxicity, nonpermissive temperature. AID 904. Potency, µM (doses to about 46.1 µM), without a hit: at the highest dose activity, negative = cell killing, most hits filed as cytotoxic. 0.97% of 55,000 active. H1299 p53-null (neo) cells, 39C, ATPlite viability, 24 h;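 also: potency is read from the fitted curve at half-maximal effect; 0% = DMSO only and -100% = full killing by 100 µM tamoxifen; nearly all actives have a fitted effect of over 50% in size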
#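 H1299 lung cancer cells, p53-null (H1299-neo) or expressing p53 A138V (H1299-p53A138V), were plated overnight at 37C, then exposed to compounds at up to 46 uM for 24 hr at 39C. Viability was read by ATP-based luminescence.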
# * hit, by the source's call; ? = inconclusive; / = not tested or not shown; [ ] = dose if it differs, or a comment. Rows were chosen to be rich in hits. Some 3.9% of all compounds tested hit in one or more screens of this group. Unless noted, calls follow the shape of the dose curve; as a rule, active = well fitted curve in the direction sought with a large enough effect; inconclusive = small, poorly fitted or top-dose-only effect, or another doubt; inactive = no such curve, though single readings can be large; an effect the other way counts as inactive or inconclusive.
SMILES,HTT prom inh,GPR32 ag,p53null 32C kill,HTT-AS act,p53null 39C tox
CCCOc1cccc(C2c3c(-c4ccccc4O)n[nH]c3C(=O)N2Cc2ccco2)c1 (configuration not stated),?,9,44%,-32%,18µM*
Cc1ccccc1C(=O)Nc1cccc(-c2cn3cccnc3n2)c1,-9%,?,0%,-19%,56%
CCn1c(SCC(=O)Nc2cc(C)ccc2F)nnc1-c1ccccc1O,-11%,82*,-3%,1%,13%
CCn1c(-c2nonc2N)nc2cnc(Oc3cccc(NC(=O)c4ccc(OCCN5CCOCC5)cc4)c3)cc21,?,/,/,-42%,/
Cc1ccnc(NC(c2cccc(O)c2)c2ccc3ccc(C)nc3c2O)c1 (configuration not stated),-6%,-52,-8%,-10%,-7%
CCOc1ccc(-c2nc3ccccc3c(=O)o2)cc1,72%,31,4µM*,?,6.3µM*
Cc1ccc(C2CC(=O)Nc3cc4c(cc32)OCCO4)cc1Br (configuration not stated),25µM*,-8,29%,-41%,-5%
CCC(=O)C1=C(c2ccc(F)cc2)N(C(=O)CC)n2cnnc2S1,?,-56,-2%,-8%,-1%
O=S(=O)(Nc1cccc(Cl)c1)c1ccc2[nH]c3c(c2c1)CCCCCC3,?,62*,10µM*,-37%,?
CC(=O)N1CCCc2cc(S(=O)(=O)N3CCCC(C(=O)N4CCN(c5ccccc5F)CC4)C3)ccc21 (configuration not stated),10µM*,41,-2%,-34%,12%
Cc1cccc(OC(=O)c2cc(-c3ccc4c(c3)OCCO4)on2)c1,9%,0,?,19%,25µM*
Cc1nn(Cc2ccc(Cl)c(Cl)c2)c(C)c1NC(=O)c1noc2c1CCc1ccccc1-2,/,34,41%,/,44%
O=C(/C=C/c1cn(CC(O)CN2CCCCCC2)c2ccccc12)c1ccc(Br)cc1 (configuration not stated),-14%,88*,0%,-26%,16µM*
O=C(NCCc1ccccc1)c1nn(-c2ccccc2F)nc1CO,-29%,-11,-3%,-25%,-15%
CCCCOC(=O)CC(CC(=O)OCCCC)(OC(C)=O)C(=O)OCCCC,1%,-6,/,-4%,/
O=C(C=CC#Cc1cccc(NS(=O)(=O)c2ccccc2)c1)NO,-38%,/,/,-17%,/
COc1cc(C(=O)NCC(c2cccnc2)N2CCN(c3ccc(F)cc3)CC2)cc(OC)c1OC (configuration not stated),-19%,-5,-22%,-16%,16µM*
CCOC(=O)c1cccc(NC(=O)c2cc3ccccn3n2)c1,/,13,13µM*,/,10µM*
Cc1ccc(C)c(N2CCN(C(=O)C3CCCN(S(=O)(=O)c4cccc5nsnc45)C3)CC2)c1 (configuration not stated),?,66*,27%,-45%,14%
Fc1ccc(-n2ncc3c(NCCCc4ccccc4)ncnc32)cc1,27%,41,-7%,8.9µM*,4%
Cc1ccc2nc(SCc3nc(-c4ccc(Cl)cc4)no3)[nH]c2c1,-16%,18,?,-26%,?
COC(=O)c1cc(S(N)(=O)=O)ccc1OC,-1%,-3,/,0%,/
O=c1cc(CN2CCOCC2)occ1OCCCCCSc1ccnc2cc(C(F)(F)F)ccc12,?,/,/,-39%,/
COc1cc(OC)c(C2Nc3ccccc3-c3nnc(SCc4ccccc4)nc3O2)cc1OC (configuration not stated),6%,64*,-8%,28%,-3%
CN(C)C1CCN(C(=O)c2ccc(NC(=O)Nc3nc(N4CCOCC4)nc(N4CCOCC4)n3)cc2)CC1,?,/,/,-37%,/
SMILES,HTT prom inh,GPR32 ag,p53null 32C kill,HTT-AS act,p53null 39C tox
O=C(Cn1c(=O)oc2cc(S(=O)(=O)NCc3ccccc3)ccc21)Nc1ccc(F)c(Cl)c1,?,21,-24%,-28%,15%
CCc1ccccc1NS(=O)(=O)c1ccc2oc(=O)c3ncn(C)c3c2c1,/,-24,-9%,/,11%
CCOc1ccc(-c2nnc(-c3ccccc3)o2)cc1,/,/,?,/,13µM*
C#CCN(C)CC1=Cc2ccccc2Oc2ccccc21,-12%,/,/,-16%,/
COc1cccc(Nc2nc3cc(C)ccc3nc2NS(=O)(=O)c2ccc(Cl)cc2)c1,?,29,10%,-60%,-9%
O=C(COc1ccccc1)Nc1ccc(Cl)c(-c2nc3ncccc3o2)c1,/,/,8%,/,-4%
CCCCN(C)CC(O)Cn1cc(/C=C/C(=O)c2ccc(C)cc2)c2ccccc21 (configuration not stated),?,65*,16µM*,-29%,22µM*
CCCCCN=C(N)N/N=C/c1c[nH]c2ccc(OC)cc12,?,73*,/,-42%,/
COc1ccc(-n2nc3c(N4CCCC(C(=O)NCc5ccccc5C)C4)nnc(C)c3c2C)cc1 (configuration not stated),?,13,?,-84%,16µM*
COc1ccc(NC(=O)c2sc3nc4c(cc3c2N)CN(C(C)C)CC4)c(OC)c1,-14%,81*,-2%,-22%,-27%
Cc1cc(C)c(NS(=O)(=O)c2ccc3c(c2)NC(=O)CCS3)c(C)c1,-26%,83*,-9%,-23%,5%
O=C(Nc1nc2c(s1)CCCC2)c1ccc2ncsc2c1,/,/,13µM*,/,11µM*
CCCCC(=O)Oc1ccc2oc(-c3ccc(OC)cc3)cc(=O)c2c1,89%,-6,?,2µM*,?
O=S(=O)(NCc1ccc(Cl)cc1)c1ccc2[nH]c3c(c2c1)CCCC3,-7%,77*,19%,-36%,?
CC(C)Cn1c(/C=C/c2ccccc2)nc2ccccc21,/,/,/,/,-7%
CC(C)(N)C(=O)N[C@H](COCc1ccccc1)C(=O)N1CCC2(CC1)CN(S(C)(=O)=O)c1ccccc12,4%,/,/,-4%,/
CC(=O)OCC(=O)[C@@]1(O)[C@H](C)C[C@H]2[C@@H]3C=C(C)C4=Cc5c(cnn5-c5ccccc5)C[C@]4(C)[C@@H]3[C@@H](O)C[C@@]21C,-20%,/,/,-21%,/
Cc1ccc(S(=O)(=O)N2CCC(c3ccncc3)CC2)c(C)c1,16µM*,9,-5%,-84%,0%
CCOCCCNc1ncnc2c1cnn2-c1ccc(C)c(C)c1,10%,89*,-2%,?,13%
CCc1cccc(NS(=O)(=O)c2ccc(-n3cccn3)cc2)c1,35µM*,86*,0%,-40%,11%
Cc1csc(-c2nnc(Nc3ccc(Oc4ncccc4-c4ccnc(N)n4)cc3)c3ccccc23)c1,-27%,/,/,-27%,/
CCc1ccc(NC(=O)Cn2nnc(-c3ccccc3N)n2)cc1,-15%,62*,-14%,-11%,-11%
CNC1[C@H](O)C(O[C@@H]2C(O)C(O[C@H]3O[C@H]([C@@H](C)NC)CC[C@H]3N)[C@@H](N)C[C@H]2N)OC[C@]1(C)O (some centres not stated),-1%,/,/,-15%,/
O=C(Nc1nnc(S(=O)(=O)N2CCCC2)s1)c1ccc(F)cc1,-12%,64*,5%,-3%,-27%
O=C(NOCC(O)CO)c1cc(Br)c(F)c(F)c1Nc1ccc(I)cc1F (configuration not stated),-12%,/,/,-26%,/

# Source: PubChem
